Pf growth 96h: P. falciparum growth inhibition at 96 hour, primary screen for plastid delayed-death inhibitors | 6.9% of 320,000 active | P. falciparum luciferase reporter growth, 96 h | AID 504834 | Potency, µM (highest dose often 28.7 µM), hits mostly inhibitors
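Plates of compound plus infected erythrocytes (2% hematocrit, 0.05% parasitemia final) incubate 96 hours, 37 C, 5% CO2. Detection reagent added; reduced luminescence from the parasites' luciferase reporter flags inhibition.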
HCMV antiviral: inhibitors of human cytomegalovirus | activity change, negative = inhibition, % at 57.5 µM | 4.5% of 410,000 active | HFF cells, HCMV-luciferase reporter, 72 h; active compounds read low | AID 1259415; in the data active = activity change below about -60%; inconclusive = no clear call, values can overlap the other calls; inactive = above about -39%
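Screen run at 2 compound doses on HFFs infected with reporter HCMV, MOI 1 PFU/cell. Luciferase activity from cell lysates at 72 h post infection gave inhibition relative to buffer-only and Salinomycin wells.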
Pf growth 48h: inhibits P. falciparum growth in the first generation, 48 h; P. falciparum luciferase growth in erythrocytes, 48 h; Potency, µM (titrated, usually from 28.7 µM), actives largely listed as inhibitors; 5.9% of 310,000 active; AID 504832
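Here the parasites carry a stable luciferase gene and grow inside erythrocytes in Albumax-based RPMI medium with compound for one erythrocytic cycle. Activity is scored as loss of luminescent signal.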
HCV inhibitor: inhibitors of hepatitis C virus infection; Huh7.5.1 HCVcc-Cre infection, luciferase reporter, 44 h; Potency, µM (series often up to 41.8 µM), hits mostly inhibitors; 3.4% of 340,000 active; AID 651820
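Antiviral activity was scored by luciferase reporter output from cells infected with HCVcc-Cre (~0.5 moi) in presence of compound, 44 h infection period, cells seeded 1,000/well 4 h prior.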
Large screens that a line does not name were inactive. An excerpt weighted towards active compounds, which were near 13% of everything screened. Unless noted, calls follow the shape of the dose curve; as a rule, active = well fitted inhibition curve with a large enough effect; inconclusive = small, poorly fitted or top-dose-only effect, or another doubt; inactive = no such curve, though single readings can be large or run the other way.

COc1ccc2cc(C(=O)NCc3ccccc3)c(=Nc3ccc(C(=O)O)cc3)oc2c1	Pf growth 96h 0.415µM, HCMV antiviral inconclusive, Pf growth 48h inconclusive, HCV inhibitor inconclusive
CN(CC(=O)Nc1cccc(F)c1)C(=O)Cc1n[nH]c(=O)c2ccccc12	none
COc1ccc(-c2c(-c3ccccc3OC)sc3ccccc23)cc1F	none (no result: Pf growth 96h, Pf growth 48h, HCV inhibitor)
O=C(Oc1ccc(Cl)c2cccnc12)N1CCCCCC1	HCMV antiviral -100
CCOC(=O)c1cc(NCc2cccs2)ccc1N1CCOCC1	Pf growth 96h 1.47µM, HCV inhibitor inconclusive
COC(=O)/C(=N/Nc1cccc(C)c1)N1CCCc2ccccc21	none
CSc1ccc(CNC(=O)C2CCCN(S(=O)(=O)N(C)c3ccc(F)cc3)C2)cc1 (centres undefined)	HCMV antiviral -61 (no result: Pf growth 96h, Pf growth 48h, HCV inhibitor)
CCc1ccc(NC(=O)c2ccc(F)c(S(=O)(=O)N3CCc4ccccc4C3)c2)cc1	HCMV antiviral -68 (no result: Pf growth 96h, Pf growth 48h, HCV inhibitor)
COc1ccc(OC)c(NC(=O)CN(Cc2ccc(F)cc2)C2CCCCC2)c1	Pf growth 96h inconclusive, HCMV antiviral -93.2, Pf growth 48h 4.65µM, HCV inhibitor inconclusive
CN(Cc1ccccc1)C(=O)CSc1nc2ccccc2c(=O)n1Cc1ccco1	Pf growth 96h inconclusive, HCMV antiviral -80, HCV inhibitor inconclusive
COc1ccc(N2CCN(C(=O)CCc3ccccc3OC)CC2)cc1	none (no result: Pf growth 48h)
CCOc1ccccc1NC(=O)CSC1=Nc2ccccc2C2=NC(CC(=O)NCc3ccc4c(c3)OCO4)C(=O)N12 (centres undefined)	none (no result: Pf growth 96h, Pf growth 48h, HCV inhibitor)
O=C(COc1ccc(S(=O)(=O)NC2CCCCC2)cc1Cl)NCC1CCCO1 (centres undefined)	Pf growth 48h inconclusive (no result: Pf growth 96h)
COc1cc(-c2noc(-c3ccccc3C(=O)NCc3ccco3)n2)cc(OC)c1OC	Pf growth 96h inconclusive, HCV inhibitor 11µM
COc1ccc(C(=O)OCC(=O)Nc2ccc(Cl)c(C(F)(F)F)c2)c(OC)c1OC	HCMV antiviral -62, HCV inhibitor inconclusive
Cc1cccc(N(C)c2nc3ccccc3c3nnc(C)n23)c1	none (no result: Pf growth 96h, Pf growth 48h, HCV inhibitor)
COc1ccc(NC(=O)C(c2ccccc2F)n2c(=O)c(-c3cc4ccccc4[nH]3)nc3ccccc32)cc1 (centres undefined)	none (no result: Pf growth 96h, Pf growth 48h, HCV inhibitor)
COc1ccc(OC)c(CCNC(=O)c2ccc(CS(=O)Cc3cccc(Cl)c3)o2)c1 (centres undefined)	Pf growth 96h 4.15µM, Pf growth 48h inconclusive, HCV inhibitor inconclusive
Nc1ncnc(NCc2ccccc2)c1[N+](=O)[O-]	HCMV antiviral -69.7
COc1ccccc1CNC(=O)c1cn(C)c2ccc(S(=O)(=O)N(C)C3CCCCC3)cc2c1=O	none (no result: Pf growth 96h, Pf growth 48h, HCV inhibitor)
Cc1cc(N2CCN(c3cccc(C)c3C)CC2)n2nc(C)c(-c3ccc(Cl)cc3)c2n1	none (no result: Pf growth 96h, Pf growth 48h, HCV inhibitor)
Nc1ccn(C2OC(CO)C(O)C2F)c(=O)n1 (centres undefined)	HCMV antiviral -82 (no result: Pf growth 96h, Pf growth 48h, HCV inhibitor)
COc1ccc(S(=O)(=O)N(C)c2ccc(C(=O)N3CCCC3)cc2)cc1OC	none

Compound activity as filed in PubChem.
